From PubChem BioAssay
HP1b chromo inh: inhibitors of HP1-beta chromodomain binding to methylated histone tails; P83916; AlphaScreen HP1-beta / biotin-H3K9me3 peptide binding; Potency, µM (doses to about 114 µM), most hits filed as inhibitors; 0.56% of 390,000 active; note: nearly all actives have a fitted effect of over 70% in size
Target sequence (P83916 whole entry, looked up): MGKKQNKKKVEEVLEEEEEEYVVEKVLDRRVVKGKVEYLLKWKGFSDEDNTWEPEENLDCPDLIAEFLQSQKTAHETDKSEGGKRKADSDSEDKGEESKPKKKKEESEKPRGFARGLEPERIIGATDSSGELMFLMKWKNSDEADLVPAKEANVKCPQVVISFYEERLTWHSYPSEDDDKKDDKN
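AlphaScreen: HP1-beta (50 nM) preformed 30 min with biotin-H3(1-18)K9me3 peptide (50 nM) in PBS pH 7.4, 0.01% Tween-20. Compound added for 30 min at RT, then streptavidin donor/nickel chelate acceptor beads (10 ug/mL) for 30 min.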
KDM4E inh: blocks human JMJD2E demethylase activity. JMJD2E catalytic domain, FDH-coupled NADH fluorescence (FDH is formaldehyde dehydrogenase). Potency, µM (doses to about 57.1 µM), most hits filed as inhibitors. 1.6% of 230,000 active. AID 2147; active = well fitted inhibition curve with a large enough effect, not every such curve was filed as active; inconclusive = small, poorly fitted or top-dose-only effect, or another doubt; inactive = no such curve, though single readings can be large or run the other way; note: nearly all actives have a fitted effect of over 50% in size
Target sequence (B2RXH2 1-337 limits assumed): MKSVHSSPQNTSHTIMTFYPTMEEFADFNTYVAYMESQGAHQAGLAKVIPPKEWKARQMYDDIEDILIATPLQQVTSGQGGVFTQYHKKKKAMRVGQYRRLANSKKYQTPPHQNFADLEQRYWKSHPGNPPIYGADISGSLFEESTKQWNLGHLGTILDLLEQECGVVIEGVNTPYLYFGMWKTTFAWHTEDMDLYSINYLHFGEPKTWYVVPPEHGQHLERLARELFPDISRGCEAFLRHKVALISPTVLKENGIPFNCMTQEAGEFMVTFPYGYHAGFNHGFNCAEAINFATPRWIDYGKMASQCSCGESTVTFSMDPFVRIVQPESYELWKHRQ
PI5P4K alpha inh: PI5P4K alpha (human) kinase inhibition. 1.2% of 330,000 active. max response, %. PI5P4Kalpha enzyme, ADP-Glo luminescence, 60 min; hits give low values. AID 652105; active = max response of -50% or lower; inconclusive = between -30% and -50%; inactive = -30% or higher; note: value at the top dose of about 77 µM
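ADP-Glo luminescence end-point read after a 60 min room-temperature kinase reaction of PI5P4Kalpha plus substrate, initiated with ATP at 5 microM final. Buffer: 0.038 M HEPES pH 7.4, EGTA, 0.1% CHAPS, 5% DMSO.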
L3MBTL1 block: blocks human L3MBTL1; Q9Y468; AlphaScreen L3MBTL1–H3K9me1 peptide binding; Potency, µM (doses to about 57.1 µM), hits mostly inhibitors; 0.66% of 230,000 active; note: nearly all actives have a fitted effect of over 60% in size
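Read-out is AlphaScreen signal from streptavidin donor and nickel chelate acceptor beads (10 ug/mL final each) bridging L3MBTL1 (50 nM) and biotinylated K9-monomethylated H3(1-15) peptide (75 nM), after 30 min compound exposure at room temperature.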
JMJD2A Tudor inh: JMJD2A Tudor domain (human) inhibition | O75164 | AlphaScreen JMJD2A-Tudor / H3K4me3 peptide binding | Potency, µM (highest dose often 114 µM), actives largely listed as inhibitors | 4.4% of 390,000 active; note: nearly all actives have a fitted effect of over 50% in size
BAZ2B block: inhibitors of human BAZ2B bromodomain | Q9UIF8 | AlphaScreen BAZ2B-H3K14Ac peptide displacement | Potency, µM (doses to about 114 µM), actives largely listed as inhibitors | 4.4% of 360,000 active; note: nearly all actives have a fitted effect of over 60% in size
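Compounds, titrated to a top concentration of 110 uM, were incubated 30 min at room temperature with preformed BAZ2B/acetyl-K14 H3 peptide complex (50 nM each). Proximity signal was measured by AlphaScreen after 20 min with beads.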
Each line names hits and unclear results; the compound was inactive in the other large screens; ! = not confirmed by another sample. A selection: hits, their analogues and other compounds. The true share with any hit is near 5.7%. Unless noted, calls come from the whole dose curve; as a rule, active = well fitted inhibition curve with a large enough effect; inconclusive = small, poorly fitted or top-dose-only effect; inactive = no such curve, though single readings can be large or run the other way.

Cc1ccc(NS(=O)(=O)c2ccc(F)cc2)cc1C	none (no result: HP1b chromo inh, KDM4E inh, PI5P4K alpha inh, L3MBTL1 block, BAZ2B block)
CC(=O)c1ccc(-c2ccc(C3C4C=CCCC4(C)C(=O)N3Cc3ccccc3)c(F)c2)cc1 (configuration not stated)	none (no result: KDM4E inh, PI5P4K alpha inh, L3MBTL1 block, BAZ2B block)
CCc1ccc(/C=N\n2cnnc2)cc1	none
O=C(Nc1nnc(S(=O)(=O)N2CCCCCC2)s1)c1ccccc1	JMJD2A Tudor inh 28µM!, BAZ2B block 8.9µM! (no result: KDM4E inh)
CCOc1ccccc1CN(CCc1ccc2c(c1)OCO2)Cc1cc(OC)c(OC)cc1OC	HP1b chromo inh inconclusive, JMJD2A Tudor inh 5.6µM, BAZ2B block 45µM (no result: KDM4E inh, PI5P4K alpha inh, L3MBTL1 block)
CCOC(=O)C1=C(C)N=c2s/c(=C/c3cccc([N+](=O)[O-])c3O)c(=O)n2C1c1cc(OC)c(OC)c(OC)c1 (configuration not stated)	HP1b chromo inh 16µM, JMJD2A Tudor inh 14µM, BAZ2B block 7.9µM (no result: KDM4E inh, L3MBTL1 block)
Cc1ccc(NC2=NCC(=O)N2Cc2cccs2)cc1C	BAZ2B block 79µM
CC1=C(C(=O)OCc2ccccc2)C(c2ccc(Br)cc2)NC(=O)N1CCCCCC(=O)O (configuration not stated)	none (no result: KDM4E inh, L3MBTL1 block, BAZ2B block)
Cc1ccccc1S(=O)(=O)NC(=O)C1(C)CCN1C(=O)C1(c2ccc(Cl)cc2)CCC1 (configuration not stated)	none (no result: HP1b chromo inh, KDM4E inh, L3MBTL1 block, JMJD2A Tudor inh, BAZ2B block)
CCNc1nc(NCC)nc(N/N=C/c2ccc(N(C)C)cc2)n1	KDM4E inh inconclusive, L3MBTL1 block inconclusive, JMJD2A Tudor inh inconclusive, BAZ2B block 45µM
COc1cc(O)c(C(CCN2CCN(c3ccccc3)CC2)c2cc(OC)c(OC)c(OC)c2)c(OC)c1 (configuration not stated)	HP1b chromo inh inconclusive, JMJD2A Tudor inh 40µM, BAZ2B block inconclusive (no result: L3MBTL1 block)
O=C1C(=O)N(Cc2ccc(Cl)c(Cl)c2)c2ccccc21	none (no result: HP1b chromo inh, PI5P4K alpha inh, L3MBTL1 block, JMJD2A Tudor inh, BAZ2B block)
COc1ccc(-c2csc(NS(=O)(=O)c3ccc([N+](=O)[O-])cc3)n2)cc1	JMJD2A Tudor inh inconclusive, BAZ2B block 35µM
NS(=O)(=O)c1ccc(Nc2nc(-c3ccc(O)cc3)cs2)cc1	JMJD2A Tudor inh inconclusive (no result: PI5P4K alpha inh, L3MBTL1 block)
CCOC(=O)C(=O)CC(=O)c1ccc2c(c1)OCCO2	BAZ2B block 50µM
COC(=O)c1sccc1NC(=O)CN(C)NS(=O)(=O)c1ccc([N+](=O)[O-])cc1	JMJD2A Tudor inh 56µM
CCn1c(=O)c(C(=O)NCc2cccnc2)c(O)c2ccccc21	KDM4E inh inconclusive, JMJD2A Tudor inh 40µM
CCOC(=O)C1=C(C)N=C2c3ccccc3C(=O)C2C1c1ccc(Cl)cc1 (configuration not stated)	HP1b chromo inh inconclusive, L3MBTL1 block inconclusive, JMJD2A Tudor inh 40µM, BAZ2B block 13µM (no result: PI5P4K alpha inh)
COc1cc(NS(=O)(=O)c2ccc(Nc3nc(-c4cccc([N+](=O)[O-])c4)cs3)cc2)nc(OC)n1	HP1b chromo inh inconclusive, JMJD2A Tudor inh inconclusive, BAZ2B block 45µM
CC1CCCC(C)N1/N=C/C=C/c1ccccc1[N+](=O)[O-] (configuration not stated)	HP1b chromo inh 28µM, L3MBTL1 block inconclusive, JMJD2A Tudor inh 40µM, BAZ2B block 22µM
COCc1cc(C)n(CC(=O)Nc2cccc(C(C)=O)c2)c(=O)c1C#N	none (no result: KDM4E inh, PI5P4K alpha inh, L3MBTL1 block)
CN1CCN(C(=S)c2ccc(-c3cccc(Cl)c3Cl)o2)CC1	HP1b chromo inh 45µM, L3MBTL1 block inconclusive, JMJD2A Tudor inh 28µM, BAZ2B block inconclusive
Cc1nc2c(-c3ccccc3)c(C)[nH]n2c(=O)c1Cc1ccc(Br)cc1	none (no result: KDM4E inh, PI5P4K alpha inh, L3MBTL1 block)
COCCN(C(=O)C1CCN(C(=O)c2ccccc2C)CC1)c1c(N)n(CC(C)C)c(=O)[nH]c1=O	JMJD2A Tudor inh 89µM, BAZ2B block inconclusive (no result: KDM4E inh)
Oc1ccc(/C=N/Nc2ccc(C(F)(F)F)cn2)cc1	none
COc1ccc(Cn2c(CNC(=O)Cc3ccc(OC)c(OC)c3)nc3cccnc32)cc1	none (no result: KDM4E inh, PI5P4K alpha inh, L3MBTL1 block)
Cc1cccc(N2CCN(c3nc4ccc(C)cc4n4cnnc34)CC2C)c1 (configuration not stated)	JMJD2A Tudor inh inconclusive, BAZ2B block inconclusive (no result: KDM4E inh, PI5P4K alpha inh, L3MBTL1 block)
NC(=NCc1ccc2c(c1)OCO2)NC(=O)c1ccccc1	KDM4E inh 4.5µM, L3MBTL1 block inconclusive, JMJD2A Tudor inh inconclusive, BAZ2B block 40µM
Cc1nc(C)c(-c2csc(Nc3ccc(F)cc3)n2)s1	HP1b chromo inh inconclusive, KDM4E inh inconclusive, JMJD2A Tudor inh inconclusive, BAZ2B block inconclusive
Cc1cccc(C)c1-n1ncc(C(=O)Nc2ccc3c(c2)OCO3)c1C1CCN(C(=O)OC(C)(C)C)CC1	JMJD2A Tudor inh inconclusive (no result: KDM4E inh, PI5P4K alpha inh, L3MBTL1 block)
